The source of these data is PubChem BioAssay AID2330 (Broad Institute, 2010).

The whole screen tested about 37,000 compounds, of which about 2,800 (7.6%) were called active. Roughly 1% stayed inconclusive and do not appear here. This excerpt belongs to a sample that is enriched for actives. Unmarked numbers belong to inactive results. Rule as the data show it: active = inhibition above about 80%; inconclusive = no clear call, values can overlap the other calls; inactive = below that.

This assay can be described thus: NOMO-1 AML cell viability reduction, primary screen, STK33 inhibitor project, CellTiter-Glo luminescence (AID 2330). The following applies: NOMO-1 AML viability, 72 h, hits give high values, concentration not given here. On the technique in general: Cellular ATP, detected with luciferase, serves as a proxy for viable cell number.
Turning to `Cc1ccc(CC2C(=O)N(c3cccc(C(F)(F)F)c3)C(=O)C2C)cc1` (stereo not drawn), the inhibition (as a rule, the drop in the measured response relative to a control, in per cent) is 54.7%. For `Cc1ccc(Cn2c(NCc3nc4ccccc4n3C)nc3ccccc32)cc1`, the inhibition was 7.82%. To `C[C@@H]1CN([C@@H](C)CO)C(=O)c2cccc(NC(=O)CCCCCC(=O)Nc3ccccc3N)c2O[C@@H]1CN(C)CC1CCCCC1` belongs 125% (active); to `C[C@@H]1CN([C@H](C)CO)C(=O)c2cccc(NS(=O)(=O)c3ccc(Cl)cc3)c2O[C@@H]1CN(C)Cc1ccc(Oc2ccccc2)cc1`, 49.7%; to `Cc1noc(C)c1NC(=O)Nc1cccc2c1O[C@@H](CN(C)CC1CCCCC1)[C@H](C)CN([C@@H](C)CO)C2=O`, -7.61%. Turning to `C[C@H](CO)N1C[C@H](C)[C@@H](CN(C)C(=O)Nc2ccc3c(c2)OCO3)Oc2c(cccc2N(C)C)C1=O`, the inhibition was 13.3%. As for `CC(C)NC(=O)N(C)C[C@H]1Oc2c(NS(=O)(=O)c3ccc(Cl)cc3)cccc2C(=O)N([C@@H](C)CO)C[C@H]1C`, the inhibition was 12.1%. Under `O=C1Cc2ccc(F)cc2CC1C1=Cc2ccc(F)cc2CC1` (stereo not drawn) stands 114% (active); under `O=C(c1ccccc1)c1cnn(-c2ccc(Cl)cc2)n1`, 18.2%; under `C[C@@H]1CN([C@H](C)CO)C(=O)Cc2cc(NC(=O)Nc3cccc4ccccc34)ccc2O[C@@H]1CN(C)Cc1ccc(C(F)(F)F)cc1`, 105% (active). To `C[C@@H]1CN([C@H](C)CO)C(=O)c2cc(NC(=O)Cc3ccccc3)ccc2O[C@H]1CN(C)S(=O)(=O)c1cn(C)cn1` belongs 4.97%; to `C[C@@H]1CN([C@H](C)CO)C(=O)Cc2cc(NC(=O)Nc3ccc4c(c3)OCO4)ccc2O[C@H]1CN(C)Cc1ccc(C(F)(F)F)cc1`, 77%; to `COC(=O)c1cc(C)sc1NC(=S)Nc1ncn(Cc2ccc(F)cc2Cl)n1`, 109% (active). Under `COc1cc(NC(=O)COc2ccc(Cl)cc2C)c(OC)cc1Cl` stands -5.6%; under `O=C(Nc1cccnc1)c1cc2c(s1)-c1ccccc1CC2`, 108% (active); under `C[C@H]1CN([C@@H](C)CO)C(=O)c2cc(NC(=O)Cn3cnnn3)ccc2O[C@H]1CN(C)Cc1ccc(C(=O)O)cc1`, 30.7%. Turning to `COc1ccc(N(C(C)C(=O)Nc2cccc(Br)c2)S(C)(=O)=O)cc1` (stereo not drawn), the inhibition is -13.9%. For the compound `COC(=O)c1ccccc1NC(=O)C(C)Oc1ccccc1F` (stereo not drawn), the inhibition is 8.1%. Under `Cc1cc(C)n2nc(SCC(=O)Nc3ccccc3[N+](=O)[O-])nc2n1` stands 4.39%; under `C[C@@H]1CN([C@H](C)CO)C(=O)c2cc(NC(=O)Nc3ccc4c(c3)OCO4)ccc2O[C@H]1CN(C)Cc1ccc(-c2ccccc2)cc1`, 113% (active); under `C[C@H]1CN([C@@H](C)CO)C(=O)c2cccc(NC(=O)c3ccc(-c4nccs4)cc3)c2O[C@H]1CN(C)Cc1ccc(C(=O)O)cc1`, 23.4%. Under `C[C@H]1CN([C@@H](C)CO)C(=O)c2cc(NS(=O)(=O)c3ccc(F)cc3)ccc2O[C@H]1CN(C)CC1CC1` stands 16.3%. To `C[C@@H]1CN([C@@H](C)CO)C(=O)c2cccc(NS(=O)(=O)c3cccs3)c2O[C@H]1CN(C)Cc1ccncc1` belongs -14.5%.
